D2 PAM-1 – positive allosteric modulators of human D2 dopamine receptor; actives 0.23% (n = 360,000); potentiation, % (no concentration beside the values); DiscoveRx D2 beta-arrestin cells, luminescence, 90 min; 100% = 57 uM dopamine signal; in the data active = potentiation above about 50%
Target sequence (P14416 whole entry, looked up): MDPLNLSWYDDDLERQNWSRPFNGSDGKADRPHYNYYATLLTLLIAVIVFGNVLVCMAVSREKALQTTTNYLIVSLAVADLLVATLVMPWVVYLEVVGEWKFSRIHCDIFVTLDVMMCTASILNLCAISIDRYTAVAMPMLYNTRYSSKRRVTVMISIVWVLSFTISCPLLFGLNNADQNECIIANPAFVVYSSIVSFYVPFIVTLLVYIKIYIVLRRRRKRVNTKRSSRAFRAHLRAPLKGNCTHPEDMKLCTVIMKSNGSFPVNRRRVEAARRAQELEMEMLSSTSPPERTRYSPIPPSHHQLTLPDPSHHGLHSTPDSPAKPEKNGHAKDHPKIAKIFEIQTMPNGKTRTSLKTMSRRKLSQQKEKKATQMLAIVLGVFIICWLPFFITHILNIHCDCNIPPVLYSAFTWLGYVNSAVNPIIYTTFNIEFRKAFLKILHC
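D2 cells co-treated with compound plus 50 nM dopamine (EC20) for 90 min at 37 deg C to detect potentiation. Beta-arrestin recruitment was read as enzyme-fragment luminescence after 1 h at ambient temperature. Full response was set by 57 uM dopamine.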
D2 ag-1 – human D2 receptor agonism in beta-arrestin assay; activation, % (concentration not given with the values); P14416; actives 0.084% (n = 360,000); DiscoveRx PathHunter D2 beta-arrestin, luminescence, 90 min; 100% = 57 uM dopamine signal; in the data active = activation above about 40%
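Agonist mode: compounds alone added to overnight-plated D2 PathHunter cells for 90 min at 37 C, with 57 uM final dopamine (EC100) defining full response. Beta-arrestin recruitment detected by chemiluminescent reagent, read after 1 h at ambient temperature.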
D2 antagonist – D2 dopamine receptor (human) antagonism; P14416; HEK293 TREx D2 cells, calcium flux, dopamine EC80; inhibition, % at 10 µM; actives 2% (n = 340,000); AID 485344; in the data active = inhibition above about 30%; inactive = below that, where a call was filed; note: 0% is about no effect
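Inhibition of EC80 dopamine-driven calcium flux, recorded kinetically, defines activity here; cells are a tetracycline-induced HEK293 T-REx line expressing force-coupled D2.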
D2 PAM-2 – D2 dopamine receptor (human) potentiation. P14416. HEK293 T-REx D2, calcium flux, EC20 dopamine potentiation. AID 485347. potentiation, % at 10 µM. actives 0.34% (n = 340,000);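 active = potentiation over 3 SD above the plate norm, cut at about 30% in these data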; note: 0% is about no effect
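Primary screen. Calcium kinetics in induced HEK293 T-REx D2 cells: compound pre-addition 180 s, EC20 dopamine, 180 s more.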
D2 ag-2 – D2 dopamine receptor (human) agonism; P14416; AID 485358; HEK293 T-REx D2 cells, calcium flux agonist mode; actives 0.53% (n = 340,000); activation, % at 2 µM;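 active = activation over 3 SD above normal in the single-dose calcium agonist read, cut at about 30% in these data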; note: 0% is about no effect
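Agonism is scored from calcium flux in a force-coupled, inducible HEK293 cell line expressing D2, read kinetically for 180 s after compound addition against dopamine controls.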
Starred values were filed as active, the others as inactive; ? = inconclusive; . = no result given. A selection: hits, their analogues and other compounds. The true share with any hit is near 2.4%.

SMILES | D2 PAM-1 | D2 ag-1 | D2 antagonist | D2 PAM-2 | D2 ag-2
CCOC(=O)C1CCN(CC(=O)N2CCc3ccccc32)CC1 | -17.2 | -1.4 | . | . | .
CCN(Cc1ccccc1)S(=O)(=O)c1ccc(C(=O)Nc2nnc(-c3ccccc3OC)o2)cc1 | -1.4 | 0.6 | 41.6* | -2.2 | 0.6
CCOc1cc(C)nc(N2CCN(C3CCCCC3)CC2)n1 | -18.4 | -1.1 | 40.1* | 7.1 | 0.6
CCOC(=O)N1CCN(C(=O)c2ccc(OCC)c(OCC)c2)CC1 | -19.9 | -4.7 | 32.7* | 1.1 | 0.1
CC(=O)c1ccc(Cc2ccc(C(C)=O)s2)s1 | -38.7 | -20.5 | . | . | .
Cc1ccc(-c2csc3ncnc(N4CCN(Cc5ccccc5)CC4)c23)cc1 | -2.9 | -2.1 | . | . | .
COc1ccc(OC)c([N+](=O)[O-])c1C(N)=O | 50.1* | 8.1 | 6.8 | -8.5 | -0.4
CC(CCc1ccccc1)NC(=O)COC(=O)c1ccc([N+](=O)[O-])cc1 (stereo not drawn) | 4.6 | 0.5 | -12.2 | 37.5* | -0.3
Cc1ccc(-n2ncc3c(Nc4cccc(C(F)(F)F)c4)ncnc32)cc1C | . | . | . | -2.8 | -0.2
COc1ccc(CC(=O)Nc2sc3c(c2C(=O)Nc2cccc(Cl)c2)CCCCC3)cc1 | . | . | . | 0.2 | -1.4
COc1cccc(CC2(CO)CCN(S(=O)(=O)c3ccc(OC)cc3OC)CC2)c1 | -0.8 | -3.5 | 12.4 | -6.3 | 0.3
COc1ccccc1N1CCN(CC(O)COc2c(OC)cccc2OC)CC1 (stereo not drawn) | -12.6 | 1.7 | 122.8* | -29.5 | 14.8
O=C1C=C(c2ccc(Cl)nc2)C[C@@H](c2ccc3c(c2)OCO3)C1 | -4.6 | -1.6 | 4.3 | -11.0 | 0.1
O=C(NCCCN1CCOCC1)c1cccc(S(=O)(=O)N2CCN(c3ccccc3)CC2)c1 | -22.9 | -8.3 | -12.7 | 13.4 | 0.2
Cc1nc(Nc2ccc(S(N)(=O)=O)cc2)oc1C | 10.1 | -2.6 | 0.5 | 48.7* | 0.9
Fc1ccc(N/N=C2/CC(c3ccccc3)Oc3ccccc32)c(F)c1 (stereo not drawn) | 82.0* | 14.4 | 2.7 | -3.7 | -0.3
CCN(CC)c1ccc2cc(-c3nc(-c4ccc(OC)cc4)cs3)c(=O)oc2c1 | 24.7 | ? | 71.0* | -19.0 | 100.6*
COCCNC(=O)c1cc2c(=O)n(C)c3ccccc3c2n1C | 1.6 | 8.7 | -0.5 | 0.4 | 0.5
Cc1cc(C)c(NC(=O)COC(=O)c2cccc3c2C(=O)c2ccccc2C3=O)c(C)c1 | 54.6* | 12.5 | 19.0 | 8.3 | 0.6
N#CC1=C(N)Oc2cc(O)c(Cl)cc2C1c1cccnc1 (stereo not drawn) | -5.0 | 4.3 | -3.2 | 0.2 | 14.0
CCc1nn(CC(=O)NCc2ccco2)c(=O)c2cc3cc(F)ccc3n12 | . | . | . | 6.8 | -0.5
Cc1ccc(S(=O)(=O)N(C)c2ccc(C(=O)Nc3cccnc3)cc2)cc1 | -28.3 | -0.8 | 35.0* | -5.0 | 0.1
CSc1cccc(NC(=O)C2CCN(S(=O)(=O)c3cnc[nH]3)CC2)c1 | -11.0 | -0.9 | -11.9 | -5.8 | 0.3
CCCCNC(=S)NCc1ccc2[nH]c(C)cc2c1 | -11.8 | 1.3 | 30.3* | 1.0 | -2.3
O=C1CN(S(=O)(=O)c2ccccc2)CC(=O)N1CCc1ccccc1 | -8.9 | -3.9 | -15.0 | 13.7 | 0.6
SMILES | D2 PAM-1 | D2 ag-1 | D2 antagonist | D2 PAM-2 | D2 ag-2
COc1ccc(CCC(=O)NNC(=O)Nc2cc(Cl)ccc2C)cc1 | -12.5 | -7.8 | 33.0* | -1.2 | -0.5
COc1ccc(Nc2ncc3c(n2)CC(c2ccc(OC)cc2)CC3=O)cc1 (stereo not drawn) | -2.6 | -0.7 | -22.1 | . | 2.8
N/C(=N\OC(=O)c1ccccc1Cl)c1ccc(Cl)cc1 | 26.4 | ? | . | . | .
OC(CCCN1CCCCC1)(c1ccccc1)c1ccccc1 | -25.4 | -5.9 | 80.1* | -27.9 | 1.3
COc1ccc([C@H]2CC(=O)C=C(c3cccc(CO)c3)C2)cc1OC | -3.5 | 0.5 | 6.4 | -4.2 | 0.8
COc1ccc(CCCc2nnc(SCC(=O)Nc3cc(F)ccc3C)o2)cc1 | . | . | . | 6.3 | -1.6
Cc1cc(C)cc(C(O)c2ncc(-c3ccc(C(F)(F)F)cc3)[nH]2)c1 (stereo not drawn) | -7.8 | -1.2 | . | . | .
CC(C)CC1C(=O)N(Cc2cn(CCC3OCCO3)nn2)CCS(=O)(=O)N1Cc1ccc(-c2ccncc2)cc1 (stereo not drawn) | -1.4 | -9.0 | . | . | .
